According to PubChem BioAssay (NCATS):
Inconclusive results are not listed. The source made the active and inactive calls. Unless noted, calls come from the whole dose curve; as a rule, active = well fitted curve in the direction sought with a large enough effect; inconclusive = small, poorly fitted or top-dose-only effect, or another doubt; inactive = no such curve, though single readings can be large; an effect the other way counts as inactive or inconclusive.

Tests used:
[1] = AP1 Signaling Pathway (AID 357; active = well fitted curve in either direction with a large enough effect, not every such curve was filed as active; note: % is set by controls: 0 for no effect and ±100 for the full control effect); details: ME-180 AP-1-bla reporter, EGF-induced, beta-lactamase ratio, 5 h; at 38 µM (top of the series)
Outline: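 ME-180 cells with beta-lactamase reporter under AP-1 response element, stimulated with EC50 EGF; compounds tested in titration series, 5 h at 37 °C. CCF4 substrate added 2.5 h at room temperature; 460/530 nm emission ratio gave %activity and AC50.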

[2] = molecular target: Cytochrome P450 1A2 (Homo sapiens) (UniProt P05177); assay: p450-cyp1a2 (AID 410; calls by dose curve;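 note: -100% = full effect of reference inhibitor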)
Chain of Cytochrome P450 1A2 (Homo sapiens) (P05177 whole entry, looked up): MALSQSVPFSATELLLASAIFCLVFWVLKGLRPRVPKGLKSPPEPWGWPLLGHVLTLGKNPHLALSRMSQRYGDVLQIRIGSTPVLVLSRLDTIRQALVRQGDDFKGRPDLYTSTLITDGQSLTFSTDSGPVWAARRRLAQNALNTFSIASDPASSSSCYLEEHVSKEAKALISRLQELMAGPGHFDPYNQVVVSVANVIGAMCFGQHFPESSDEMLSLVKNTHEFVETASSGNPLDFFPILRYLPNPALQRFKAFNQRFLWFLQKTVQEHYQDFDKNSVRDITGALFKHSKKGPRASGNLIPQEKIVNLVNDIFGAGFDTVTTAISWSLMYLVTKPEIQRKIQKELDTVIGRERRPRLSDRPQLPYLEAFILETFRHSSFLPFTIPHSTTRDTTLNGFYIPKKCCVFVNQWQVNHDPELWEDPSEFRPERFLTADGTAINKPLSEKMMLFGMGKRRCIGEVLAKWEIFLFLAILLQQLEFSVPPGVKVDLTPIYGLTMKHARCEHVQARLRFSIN
Outline: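 20nM CYP1A2 with 100uM Luciferin-ME (at Km) in 100mM KPO4; compound preincubated 10 min, NADPH regeneration added, 60 min at room temperature. Luciferin quantified by luminescence after detection reagent; normalized to 57 uM furafylline.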

[3] = NFAT Signaling Pathway (AID 444; active = well fitted curve in either direction with a large enough effect, not every such curve was filed as active;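 note: carbachol stimulus at about its EC50 of 1 µM final; % is set by controls: 0 for no effect and ±100 for the full control effect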); details: Jurkat NFAT-bla M1, carbachol, beta-lactamase ratio, 5 h; at 38 µM (top of the series)
Outline: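 Jurkat cells with NFAT-driven β-lactamase reporter and co-expressed M1 receptor, stimulated with carbachol (final 1 uM, ~EC50), compound titration, 5 h at 37 °C. CCF4 loaded 1 h at RT; 460/530 nm ratio gave %activity and AC50.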

[4] = molecular target: Glucocorticoid receptor (Homo sapiens) (UniProt P04150); assay: GR-GFP Redistribution (AID 450;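 active = compounds whose dose series gives a full or clear partial fitted curve of increased nuclear translocation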; note: potency is the fitted concentration of half-maximal effect); details: U2OS GR-GFP nuclear translocation, laser cytometry, 2 h
Chain of Glucocorticoid receptor (Homo sapiens) (P04150 whole entry, looked up, the tested form may be a part): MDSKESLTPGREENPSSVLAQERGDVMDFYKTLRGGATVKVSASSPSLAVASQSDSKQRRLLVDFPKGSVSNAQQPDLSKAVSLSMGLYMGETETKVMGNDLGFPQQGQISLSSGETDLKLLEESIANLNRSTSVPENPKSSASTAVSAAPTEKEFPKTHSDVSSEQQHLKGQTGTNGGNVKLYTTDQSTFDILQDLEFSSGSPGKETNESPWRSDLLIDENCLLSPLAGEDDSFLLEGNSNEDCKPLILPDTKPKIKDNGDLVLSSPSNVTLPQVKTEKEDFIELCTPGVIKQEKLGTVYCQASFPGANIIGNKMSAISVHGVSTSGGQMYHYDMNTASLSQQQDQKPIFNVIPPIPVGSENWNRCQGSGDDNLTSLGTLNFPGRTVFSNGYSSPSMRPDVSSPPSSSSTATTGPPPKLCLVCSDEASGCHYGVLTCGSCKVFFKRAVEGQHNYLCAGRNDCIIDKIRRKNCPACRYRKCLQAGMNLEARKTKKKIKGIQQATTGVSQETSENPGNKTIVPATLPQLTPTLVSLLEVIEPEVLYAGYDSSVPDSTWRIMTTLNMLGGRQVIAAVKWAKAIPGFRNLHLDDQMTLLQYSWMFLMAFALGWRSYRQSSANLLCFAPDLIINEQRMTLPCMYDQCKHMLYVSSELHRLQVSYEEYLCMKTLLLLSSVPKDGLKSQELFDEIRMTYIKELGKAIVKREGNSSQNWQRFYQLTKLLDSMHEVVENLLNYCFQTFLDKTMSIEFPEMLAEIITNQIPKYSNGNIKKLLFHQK

[5] = molecular target: Glucocorticoid receptor (Homo sapiens) (UniProt P04150); assay: GR-EFC Redistribution (AID 451; calls by dose curve; note: potency is the fitted concentration of half-maximal effect); details: CHO-K1 GR-EFC translocation, beta-gal luminescence, 2 h
Outline: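 CHO-K1 cells expressing nuclear EA and GR-ED fragments of b-gal; compounds titrated up to 46 uM final, 2 h at 37 C. GR nuclear translocation read as complemented b-gal luminescence after 1 h RT detection.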

[6] = molecular target: Mitogen-activated protein kinase 10 (Mus musculus) (UniProt Q61831); assay: JNK3 AlphaScreen Assay (AID 530; active = well fitted curve in either direction with a large enough effect, not every such curve was filed as active;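 note: kinase came from lysate of stimulated human HepG2 cells; signal reports phosphorylation of biotinylated GST-cJun 1-79 at Ser73 with 10 µM ATP; % is set by controls: 0 for no effect and ±100 for the full control effect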)
Outline: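 Pre-activated (IL-1β/TNFα) JNK3 in HepG2 lysates phosphorylates biotin-GST-cJun(1-79), 10 uM ATP; anti-phospho-cJun(Ser73) AlphaScreen read at room temperature, pH 7.6 Tris buffer. Compounds pre-incubated 15 min as titrations.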

[7] = molecular target: 3',5'-cyclic-AMP phosphodiesterase 4B (Homo sapiens) (UniProt Q07343); assay: qHTS Assay for Inhibitors of PDE-IV (AID 607; active = well fitted activation curve with a large enough effect in the main read-out, with a control signal flat, not every such curve was filed as active; note: % of control where 0% means no effect)
Chain of 3',5'-cyclic-AMP phosphodiesterase 4B (Homo sapiens) (Q07343 whole entry, looked up): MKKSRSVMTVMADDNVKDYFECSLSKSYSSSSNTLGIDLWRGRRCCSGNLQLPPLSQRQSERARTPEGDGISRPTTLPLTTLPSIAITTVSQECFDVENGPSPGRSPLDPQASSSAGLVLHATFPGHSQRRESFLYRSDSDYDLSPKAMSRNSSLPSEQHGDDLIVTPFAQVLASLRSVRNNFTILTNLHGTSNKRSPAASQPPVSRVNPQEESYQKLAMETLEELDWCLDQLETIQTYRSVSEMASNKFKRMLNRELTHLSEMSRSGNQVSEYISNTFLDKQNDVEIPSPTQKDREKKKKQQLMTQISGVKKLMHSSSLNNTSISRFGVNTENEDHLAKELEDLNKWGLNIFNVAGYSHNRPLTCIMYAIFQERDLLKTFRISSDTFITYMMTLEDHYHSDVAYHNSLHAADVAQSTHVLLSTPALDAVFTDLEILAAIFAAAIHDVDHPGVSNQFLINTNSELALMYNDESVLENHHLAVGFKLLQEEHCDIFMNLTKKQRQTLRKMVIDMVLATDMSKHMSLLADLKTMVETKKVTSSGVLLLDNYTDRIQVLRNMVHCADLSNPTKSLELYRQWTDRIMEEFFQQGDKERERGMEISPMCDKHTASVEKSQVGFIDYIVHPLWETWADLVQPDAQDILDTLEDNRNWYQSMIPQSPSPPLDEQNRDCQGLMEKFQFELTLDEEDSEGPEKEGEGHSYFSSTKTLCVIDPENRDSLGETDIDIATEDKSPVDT
Outline: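 ACTOne HEK293 cells carry a modified cAMP-gated CNG channel and express endogenous PDE4; plated 1000 cells/well, compounds up to 22.9 uM final. Membrane-potential dye fluorescence (ex 535/em 590) was read; parental cells received 10 uM forskolin + 100 uM RO 20-1724.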

[8] = molecular target: Guanine nucleotide-binding protein G(i) subunit alpha-1 (Homo sapiens) (UniProt P63096); assay: qHTS Assay for Inhibitors of RGS12 GoLoco Motif Activity (Green Fluorophore) (AID 879);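 note: 0% = labeled peptide with Gαi1 and full inhibition = labeled peptide alone without protein; negative values mean loss of peptide binding seen as reduced polarization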
Chain of Guanine nucleotide-binding protein G(i) subunit alpha-1 (Homo sapiens) (P63096 whole entry, looked up): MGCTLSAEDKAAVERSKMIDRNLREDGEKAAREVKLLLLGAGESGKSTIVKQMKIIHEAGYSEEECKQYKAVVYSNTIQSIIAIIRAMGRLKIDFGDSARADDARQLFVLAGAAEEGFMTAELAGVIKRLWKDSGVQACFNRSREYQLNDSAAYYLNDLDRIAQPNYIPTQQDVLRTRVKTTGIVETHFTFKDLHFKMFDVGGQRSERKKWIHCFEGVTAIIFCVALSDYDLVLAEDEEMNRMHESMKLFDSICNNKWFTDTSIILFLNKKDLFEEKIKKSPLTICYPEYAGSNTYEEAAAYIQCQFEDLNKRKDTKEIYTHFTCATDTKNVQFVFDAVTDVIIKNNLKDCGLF
Outline: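 Fluorescence polarization assay: 50 nM Gαi1 with 10 nM FITC-labeled RGS12 GoLoco peptide in 10 mM Tris pH 7.5, 150 mM NaCl, 0.1 mM GDP, 0.05% NP40, 10 min at room temperature with compound.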

[9] = molecular target: Cytochrome P450 2D6 (Homo sapiens) (UniProt P10635); assay: qHTS Assay for Inhibitors and Substrates of Cytochrome P450 2D6 (AID 891); note: potency is the fitted concentration of half-maximal effect; nearly all actives have a fitted effect of over 60% in size
Chain of Cytochrome P450 2D6 (Homo sapiens) (P10635 whole entry, looked up): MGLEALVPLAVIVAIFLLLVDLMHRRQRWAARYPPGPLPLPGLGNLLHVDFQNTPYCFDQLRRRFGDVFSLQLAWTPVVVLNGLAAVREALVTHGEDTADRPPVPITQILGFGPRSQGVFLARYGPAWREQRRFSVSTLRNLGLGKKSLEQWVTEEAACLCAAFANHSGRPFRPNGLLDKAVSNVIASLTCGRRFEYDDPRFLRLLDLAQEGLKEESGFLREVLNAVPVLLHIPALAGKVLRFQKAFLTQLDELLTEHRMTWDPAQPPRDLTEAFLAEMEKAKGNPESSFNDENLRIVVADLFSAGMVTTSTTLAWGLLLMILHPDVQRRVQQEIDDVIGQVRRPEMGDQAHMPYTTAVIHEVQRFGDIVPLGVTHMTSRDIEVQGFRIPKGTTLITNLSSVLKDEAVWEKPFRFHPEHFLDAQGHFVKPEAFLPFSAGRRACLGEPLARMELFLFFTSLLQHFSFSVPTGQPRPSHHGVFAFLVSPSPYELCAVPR
Outline: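 Human CYP2D6 (5 nM) with 30 uM Luciferin-ME EGE (at Km) in 100 mM KPO4, compound preincubated 10 min, then NADPH regeneration system for 60 min at room temperature. Luciferin read by luminescence; normalized to 1.43 uM quinidine.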

[10] = qHTS Assay for Identification of Small Molecule Agonists for Thrombopoietin (TPO) Signaling Pathway (AID 917); note: % is set by controls: 0 for no effect and ±100 for the full control effect
Outline: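 Murine Ba/F3 cells expressing human TPO receptor and GPIIb-promoter luciferase, IL-3-starved overnight, given compound plus TPO at 26 pM (EC50). After 24 h at 37 C, 5% CO2, luminescence read.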

[11] = molecular target: Muscarinic acetylcholine receptor M1 (Rattus norvegicus) (UniProt P08482); assay: qHTS Assay for Antagonists of Acetylcholine Muscarinic M1 Receptor: Kinetic Measurement of Intracellular Calcium Response (AID 943); note: nearly all actives have a fitted effect of over 75% in size
Outline: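 CHO cells expressing rat M1 receptor, Fluo-4 loaded, preincubated 10 min with compound, then stimulated with EC80 carbachol (100 nM final). Kinetic calcium fluorescence over 4 min; response taken as peak over basal signal.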

[12] = molecular target: Pyruvate kinase (Leishmania mexicana) (UniProt Q27686); assay: qHTS Validation Assay for Inhibitors of Leishmania Mexicana Pyruvate Kinase (AID 945);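 note: 0% = DMSO only neutral control wells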
Chain of Pyruvate kinase (Leishmania mexicana) (Q27686 2-499 E452W): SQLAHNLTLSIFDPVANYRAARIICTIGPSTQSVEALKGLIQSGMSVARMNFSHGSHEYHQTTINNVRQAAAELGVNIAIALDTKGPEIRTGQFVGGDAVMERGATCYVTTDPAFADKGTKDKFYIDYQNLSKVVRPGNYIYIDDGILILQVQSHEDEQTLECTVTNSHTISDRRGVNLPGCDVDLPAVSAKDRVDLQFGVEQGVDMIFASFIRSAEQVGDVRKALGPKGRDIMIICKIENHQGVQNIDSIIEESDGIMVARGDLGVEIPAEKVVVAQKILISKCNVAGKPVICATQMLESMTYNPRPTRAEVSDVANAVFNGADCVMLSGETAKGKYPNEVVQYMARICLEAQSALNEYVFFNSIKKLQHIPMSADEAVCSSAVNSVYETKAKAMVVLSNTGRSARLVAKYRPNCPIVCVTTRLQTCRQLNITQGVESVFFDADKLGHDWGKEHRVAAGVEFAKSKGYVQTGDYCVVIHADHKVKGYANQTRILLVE
Outline: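 An endpoint luciferase assay: 0.2 nM LmPYK E451W turns over 0.5 mM PEP with 0.1 mM ADP for 1 h at room temperature, pH 7.2, before PKLight addition. Values are normalized to DMSO-only wells.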

[13] = molecular target: Pyruvate kinase PKM (Homo sapiens) (UniProt P14618); assay: qHTS Assay for Activators of Human Muscle Pyruvate Kinase (AID 954; active = well fitted curve in the direction sought with a large enough effect, not every such curve was filed as active;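 note: 0% = uninhibited enzyme and -100% = no enzyme or full thiadiazolimine inhibition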)
Outline: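 Luminescence from a luciferase ATP-detection/stop reagent reported PKM2 activity. Reactions contained 0.1 nM purified human enzyme, 0.5 mM PEP, 0.1 mM ADP and 7 mM MgCl2 at pH 7.2, run 1 h at RT.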

[14] = molecular target: Alpha-galactosidase A (Homo sapiens) (UniProt P06280); assay: Counterscreen for Glucocerebrosidase Inhibitors: qHTS Assay for Human alpha-Galactosidase at pH 4.5 (AID 992); note: 0% is about no effect
Chain of Alpha-galactosidase A (Homo sapiens) (P06280 whole entry, looked up): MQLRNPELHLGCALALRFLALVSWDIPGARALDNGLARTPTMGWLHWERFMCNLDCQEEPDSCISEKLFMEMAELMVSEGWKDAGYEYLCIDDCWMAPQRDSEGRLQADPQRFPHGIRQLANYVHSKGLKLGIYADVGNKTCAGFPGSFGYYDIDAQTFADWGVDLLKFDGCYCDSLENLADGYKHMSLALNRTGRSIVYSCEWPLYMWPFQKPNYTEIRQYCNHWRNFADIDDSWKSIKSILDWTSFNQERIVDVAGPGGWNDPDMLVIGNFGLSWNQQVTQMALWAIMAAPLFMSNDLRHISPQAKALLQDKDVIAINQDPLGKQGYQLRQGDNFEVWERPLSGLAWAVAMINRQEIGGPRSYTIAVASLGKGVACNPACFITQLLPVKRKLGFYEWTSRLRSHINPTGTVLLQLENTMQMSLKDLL
Outline: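 Enzyme at 2 nM final was combined with compound (0.7 nM to 77 uM) and 80 uM 4-methylumbelliferyl alpha-D-galactopyranoside in 50 mM citric acid, 0.005% Tween-20, pH 4.5. After 20 min at room temperature, fluorescence was read (Ex 365/Em 440 nm); AC50 came from Hill fits.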

[15] = molecular target: alpha-glucosidase (Oryza sativa, rice) (UniProt Q653V4); assay: Counterscreen for Glucocerebrosidase Inhibitors: qHTS Assay for Rice alpha-Glucosidase at pH 5.0 (AID 997);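 note: 0% = full activity with enzyme and -100% = basal without enzyme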
Outline: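 Rice alpha-glucosidase (4 nM final) with 400 uM 4-methylumbelliferyl-alpha-D-glucopyranoside in citrate buffer pH 5.0, 20 min at room temperature, stopped at pH 10; fluorescence 365/440 nm, compounds 0.7 nM–77 uM, AC50 from Hill fits.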

[16] = qHTS Assay for Lipid Storage Modulators (AID 1519; calls by dose curve); details: Drosophila S3 cells, BODIPY lipid droplet/cell ratio, laser cytometry, cells loaded with oleic acid
Outline: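 Cells seeded at 5,000 per well were treated with compounds over a concentration series and loaded with oleic acid (400 uM, as added). Lipid droplet fluorescence (488 nm excitation, 500-530 nm channel) was read by laser-scanning cytometry and normalized to 20 uM Triacsin C.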

[17] = molecular target: DNA dC->dU-editing enzyme APOBEC-3G (Homo sapiens) (UniProt Q9HC16); assay: qHTS for inhibitors of Vif-A3G interactions: Validation (AID 588379); note: 0% is about no effect
Chain of DNA dC->dU-editing enzyme APOBEC-3G (Homo sapiens) (Q9HC16 whole entry, looked up): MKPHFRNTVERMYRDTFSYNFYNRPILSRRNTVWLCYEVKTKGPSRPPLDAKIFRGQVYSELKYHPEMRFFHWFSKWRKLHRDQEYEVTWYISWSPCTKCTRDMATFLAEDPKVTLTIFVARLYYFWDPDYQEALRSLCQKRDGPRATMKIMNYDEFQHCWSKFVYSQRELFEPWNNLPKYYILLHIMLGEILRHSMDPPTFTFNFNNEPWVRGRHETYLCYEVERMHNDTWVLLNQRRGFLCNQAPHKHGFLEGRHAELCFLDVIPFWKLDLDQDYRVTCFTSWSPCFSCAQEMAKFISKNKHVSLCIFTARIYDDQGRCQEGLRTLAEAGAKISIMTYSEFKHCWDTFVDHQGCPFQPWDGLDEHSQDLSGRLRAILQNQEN
Outline: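 HeLa cells stably expressing Vif and A3G-eYFP, 700 cells/well, incubated overnight at 37 deg C, then exposed to compound overnight at 37 deg C. Inhibition of Vif-mediated degradation read as increased yellow fluorescence (Ex 488/Em 500-530) by laser-scanning cytometry.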

[18] = tested on: Zika virus NS2B-NS3 protease; assay: Primary screen GU AMC qHTS for Zika virus inhibitors (AID 1347154);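 note: 0% = no-inhibitor control and -100% = no-enzyme control; nearly all actives have a fitted effect of over 70% in size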
Outline: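 Unlinked Zika NS2B hydrophilic domain–NS3 protease complex at 25 nM in 10 mM Tris-HCl pH 8.0, 0.01% Tween 20, with an AMC peptide substrate. Fluorescence change (340/450 nm) over 15 min at room temperature, normalized to controls, fitted to 4-parameter Hill.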

[19] = Counterscreen qHTS for small molecule stabilizers of the endoplasmic reticulum resident proteome: GLuc-NoTag assay (AID 1508627);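 note: SH-SY5Y cells given compound then 100 nM thapsigargin to empty ER calcium; 0% = thapsigargin alone and -100% = DMSO vehicle control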
Outline: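 SH-SY5Y cells stably expressing constitutively secreted GLuc without SERCaMP tag, exposed to compound for 19 hr, then to 100 nM thapsigargin for 4 hr at 37C. Medium luciferase was read by coelenterazine luminescence without lysis.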

[20] = Cell Viability qHTS for small molecule stabilizers of the endoplasmic reticulum resident proteome (AID 1508629); details: cell viability counter-screen, 100 nM thapsigargin for final 4 h
[21] = Stat Signaling Pathway (AID 446; active = well fitted curve in either direction with a large enough effect, not every such curve was filed as active); details: ME-180 SIE beta-lactamase reporter, IL-6 stimulated, 5 h; at 38 µM (top of the series)
Outline: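 ME-180 SIE-bla cells; overnight plating; cpd + IL-6 40 pM, 5 h, 37 C; LiveBLAzer 2.5 h RT; 460/530 nm emission ratio. Normalized to 300 pM IL-6 and 125 nM JAK inhibitor controls.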

[22] = molecular target: Cytochrome P450 2C9 (Homo sapiens) (UniProt P11712); assay: qHTS Assay for Inhibitors and Substrates of Cytochrome P450 2C9 (AID 883); note: % is set by controls: 0 for no effect and ±100 for the full control effect; nearly all actives have a fitted effect of over 60% in size
Outline: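 Signal: luciferase luminescence reporting luciferin produced by CYP2C9. Conditions: 10nM enzyme, Luciferin-H 100uM at KM, 25mM KPO4, 37C, 60 min NADPH-driven reaction. Reference: 57uM sulphaphenazole as 100% inhibition.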

[23] = molecular target: Cytochrome P450 3A4 (Homo sapiens) (UniProt P08684); assay: qHTS Assay for Activators of Cytochrome P450 3A4 (AID 885); note: nearly all actives have a fitted effect of over 65% in size
Chain of Cytochrome P450 3A4 (Homo sapiens) (P08684 whole entry, looked up): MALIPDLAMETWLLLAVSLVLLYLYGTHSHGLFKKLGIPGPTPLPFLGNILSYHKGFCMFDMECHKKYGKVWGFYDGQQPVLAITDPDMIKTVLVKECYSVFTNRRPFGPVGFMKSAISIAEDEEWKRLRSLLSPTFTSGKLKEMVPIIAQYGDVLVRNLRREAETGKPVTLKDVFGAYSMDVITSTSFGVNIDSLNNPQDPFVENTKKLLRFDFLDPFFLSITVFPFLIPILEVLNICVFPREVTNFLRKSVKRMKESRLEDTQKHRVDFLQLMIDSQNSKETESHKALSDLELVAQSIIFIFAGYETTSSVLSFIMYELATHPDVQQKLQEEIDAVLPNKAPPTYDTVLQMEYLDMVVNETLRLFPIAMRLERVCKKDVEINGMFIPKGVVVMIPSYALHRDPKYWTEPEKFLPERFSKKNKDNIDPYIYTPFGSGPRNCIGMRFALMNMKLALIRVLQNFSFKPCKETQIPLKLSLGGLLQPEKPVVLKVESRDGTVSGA
Outline: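 20nM CYP3A4 + 25uM Luciferin-PPXE (=KM), 200mM KPO4; cpd 10 min RT; NADPH regen, 60 min RT; stop w/ detection buffer, 20 min; luminescence. Normalized to 57 uM ketoconazole.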

[24] = Confirmatory qHTS for small molecule stabilizers of the endoplasmic reticulum resident proteome: Secreted ER Calcium Modulated Protein (SERCaMP) assay (AID 1508628); note: potency is the fitted concentration of half-maximal effect; nearly all actives have a fitted effect of over 40% in size
Outline: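 SH-SY5Y cells stably expressing GLuc-SERCaMP, treated 16 h with compound (primary 1.53, 7.67, 38.3 uM; confirmation 11 concentrations, up to 76.6 uM), then 100 nM thapsigargin for 4 h. Secreted Gaussia luciferase in medium read by coelenterazine luminescence.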

C[C@]12CC3CC(N)(C1)C[C@@](C)(C3)C2
inactive: activity change, negative = inhibition [1] 19.1% | Potency [2] | activity change, negative = inhibition [3] -5.02% | Potency [4] > 46 µM | Potency [5] > 46 µM | Potency [6] | Potency [7] | outcome [8] | Potency [10] | Potency [11] | Potency [12] | outcome [13] | outcome [14] | outcome [15] | activity change, negative = inhibition ([16]; at 57.5 µM (top of the series)) -0.0594% | Potency [17] | Potency [18] | Potency [19] | max response [20] -0.737%
active: Potency [9] 0.316 µM
-24.5%: max response ([16]; measured here: cell count channel max response)
-26.5%: max response ([16]; measured here: lipid channel max response)

COc1ccc(/C=C\C(=O)Nc2ccccc2C(=O)O)cc1OC
inactive: activity change, negative = inhibition [1] -10.8% | Potency [2] | activity change, negative = inhibition [3] -3.53% | activity, negative = inhibition [21] 7.79% | Potency [4] > 46 µM | Potency [5] > 46 µM | Potency [6] | Potency [7] | Potency [22] | Potency [23] | Potency [17] | Potency [18] | max response [20] -9.06%

CC(C)C[C@H]1C(=O)N2CCC[C@@H]2[C@]2(O)O[C@](NC(=O)[C@@H]3C=C4c5cccc6[nH]c(Br)c(c56)C[C@H]4N(C)C3)(C(C)C)C(=O)N12
active: Potency [24] 10 µM
inactive: Potency [2] | Potency [4] > 46 µM | Potency [5] > 46 µM | Potency [6] | Potency [7] | Potency [23] | Potency [17] | Potency [18] | Potency [19] | max response [20] -14.6%
